Inconclusive results are not listed. The call rests on the fitted dose curve; in most records, active means well fitted inhibition curve with a large enough effect; inconclusive means small, poorly fitted or top-dose-only effect; inactive means flat fitted curve, though single readings scatter.
target: Luciferin 4-monooxygenase (Photinus pyralis) (UniProt P08659); test: Biochemical firefly luciferase enzyme assay for NPC (AID 624030);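 further: purified P. pyralis luciferase at 10 nM with luciferin and ATP substrate; 0% = DMSO and -100% = full luciferase inhibition by PTC124 control; nearly all actives have a fitted effect of over 70% in size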; conditions: purified P. pyralis luciferase, luminescence, 5 min; series mostly up to 24.9 µM; activity change, negative = inhibition: at the top concentration
Sequence (P08659 whole entry, looked up): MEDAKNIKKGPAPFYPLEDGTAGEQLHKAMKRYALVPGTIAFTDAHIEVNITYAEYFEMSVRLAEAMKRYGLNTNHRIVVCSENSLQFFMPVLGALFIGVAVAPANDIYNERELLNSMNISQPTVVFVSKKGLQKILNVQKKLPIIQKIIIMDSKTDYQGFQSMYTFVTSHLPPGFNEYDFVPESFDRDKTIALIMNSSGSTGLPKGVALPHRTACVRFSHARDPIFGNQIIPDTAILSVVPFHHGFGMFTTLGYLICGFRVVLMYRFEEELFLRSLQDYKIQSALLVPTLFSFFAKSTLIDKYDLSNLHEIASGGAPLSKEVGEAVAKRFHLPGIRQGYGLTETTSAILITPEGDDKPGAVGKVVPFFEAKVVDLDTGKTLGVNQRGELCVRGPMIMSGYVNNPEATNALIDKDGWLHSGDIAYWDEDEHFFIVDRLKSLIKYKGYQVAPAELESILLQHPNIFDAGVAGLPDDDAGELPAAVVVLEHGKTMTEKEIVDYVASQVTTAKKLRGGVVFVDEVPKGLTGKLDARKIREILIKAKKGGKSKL
Outline: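 Purified P. pyralis luciferase at 10 nM in 50 mM Tris Acetate (final), luminescence read within 5 minutes of enzyme addition to compounds. Activity normalised to PTC124 versus DMSO; concentration-response curves classed by r2, magnitude and activity.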

Activity change, negative = inhibition, inactive:
CCO[C@H]1O[C@@H]([C@H](COCc2ccccc2)OCc2ccccc2)[C@@H](OCc2ccccc2)[C@H]1O -1.76%, COc1cc(N[C@@H](C)CCCN)c2ncccc2c1 3%, C=Cc1c(C)c2cc3nc(cc4[nH]c(cc5nc(cc1[nH]2)C(C)=C5CCC(=O)O)c(CCC(=O)OC)c4C)[C@@]1(C)C3=CC=C(C(=O)OC)[C@H]1C(=O)OC (tested in a mixture with another compound) -18.2% [at 58.6 µM], O=C(OC[C@@H](O)CO)c1ccccc1Nc1ccnc2cc(Cl)ccc12 -6.1%, CO[C@]1(NC(=O)[C@H](C(=O)O)c2ccc(O)cc2)C(=O)N2C(C(=O)O)=C(CSc3nnnn3C)CO[C@H]21 -0.595%, COc1ccc2c(c1)N(C[C@@H](C)CN(C)C)c1ccccc1S2 8.73%, CCC(C)(C)C(=O)O[C@@H]1C[C@H](C)C=C2C=C[C@H](C)[C@@H](CC[C@H]3C[C@@H](O)CC(=O)O3)[C@H]21 -2.68%, CCN(CC)[C@@H](C)CN1c2ccccc2Sc2ccccc21 5.15%, COC(=O)[C@@H]1[C@@H]2C[C@H]3c4[nH]c5cc(OC)ccc5c4CCN3C[C@@H]2C[C@H](OC(=O)/C=C\c2cc(OC)c(OC)c(OC)c2)[C@H]1OC 0.175%, CC=C(/C(=C/C)c1ccc(O)cc1)c1ccc(O)cc1 -7.44%, CC1(C)S[C@@H]2[C@H](NC(=O)[C@@H](N)c3ccccc3)C(=O)N2[C@H]1C(=O)O[C@H]1OC(=O)c2ccccc21 1.26%

— PubChem BioAssay (NCATS)
